MazF activator: activators of E. coli MazEF toxin-antitoxin RNase | FAM/BHQ RNA-DNA oligo cleavage fluorescence, 5 h | activation, % at 20 µM | hit rate 0.32% among 350,000 | AID 504720; in the data active = activation above about 50%
Target sequence (P0AE70 whole entry, looked up): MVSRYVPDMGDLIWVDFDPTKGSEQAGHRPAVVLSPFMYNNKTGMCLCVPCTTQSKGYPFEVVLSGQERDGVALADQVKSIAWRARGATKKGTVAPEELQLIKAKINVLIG
BH1578 lux ind: induces V. cholerae light production without autoinducers. AID 588436. hit rate 0.16% among 350,000. V. cholerae BH1578 lux reporter, luminescence, 6 h. activation, % at 18.7 µM; in the data active = activation mostly above about 9.7%, no sharp cut-off
Mtb hypoxia inh: reduces hypoxia-regulated biosensor signal in M. tuberculosis; hit rate 0.1% among 300,000; fluorescence inhibition, % (no concentration beside the values); M. tuberculosis hypoxia-regulated fluorescent reporter, fluorescence; AID 1159583; in the data active = fluorescence inhibition mostly above about 23%, no sharp cut-off; inactive = mostly below about 17%
SSB-PriA inh: inhibitors of Klebsiella pneumoniae PriA binding to SSB C-terminal tail; AlphaScreen SSBct-PriA binding, biotinylated peptide; inhibition, % at 33 µM; hit rate 0.6% among 430,000; AID 1272365; in the data active = inhibition mostly above about 37%, no sharp cut-off; inactive = mostly below about 20%;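 note: plate controls were negative control peptide for no effect and reference peptide for full effect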
* hit, by the source's call; i = inactive; · = no result shown; ! = not confirmed by another sample. Most compounds without a hit are left out; they make up all but 0.94% or so of the library.

SMILES	MazF activator	BH1578 lux ind	Mtb hypoxia inh	SSB-PriA inh
CC(C)Oc1nc(-c2ccc(Cl)cc2)nc2ccccc12	-2.1	-0.2	3.9	-4.5
O=C(CNC(=O)c1ccc(S(=O)(=O)N2CCCCC2)cc1)N/N=C\c1ccc(Br)cc1	·	·	·	-6.0
COC(=O)CCCC1=CC2=C(c3ccccc3)C(=O)C(C)(OC(=O)C3CCCC3)C(=O)C2=CN1CCc1c[nH]c2ccccc12 (stereo not drawn)	53.8*	-0.3	3.8	1.3
Cc1ccc(NC(=O)c2[nH]cnc2C(=O)NN)cc1	5.5	-0.3	0.0	-5.6
O=S(=O)(c1ccc2ccccc2c1)N1CCN(c2ccc(-c3ccncc3)nn2)CC1	·	·	·	-13.0
Cc1ccc(C)c2sc(N(CCCn3ccnc3)C(=O)Cc3ccc(F)cc3)nc12	·	·	·	33.0*
O=c1[nH]c(N/N=C\c2ccc(F)cc2)nc2ccccc12	55.8*	-0.2	·	·
CCOC(=O)NCC(OC)c1ccccc1C (stereo not drawn)	·	·	·	-2.0
O=C(Nc1nc(-c2ccccn2)cs1)c1ccc(Cl)cc1[N+](=O)[O-]	·	·	·	110.0*
CCOC(=O)c1c(NS(=O)(=O)c2ccccc2)n(CCCOC)c2nc3ccccc3nc12	-3.5	-0.3	-3.6	46.5*
CCn1ccc(C(=O)NCCc2cccs2)n1	·	·	·	-22.0
CC(C)c1nc(SCC(=O)Nc2nc3ccccc3s2)c2c(=O)n(C)c(=O)n(C)c2n1	·	·	·	2.0
O=C(Cn1ncccc1=O)N1CCN(c2ccc(-c3ccccn3)nn2)CC1	·	·	·	130.0*
COc1cccc(CC(=O)N(Cc2ccccn2)c2nc3ccccc3s2)c1	·	·	·	-1.0
CCCN1CCCc2cc(CCNS(=O)(=O)CC)ccc21	·	·	·	46.0*
c1ccc(Nc2ccnc(Nc3ccccc3)n2)cc1	4.7	i	-5.4	-2.2
Cc1ccc(C(=O)NCCc2nnc3ccc(SCC#N)nn23)cc1	·	·	·	16.0
O=C(Nc1ccc(N2CCCC2)c(Cl)c1)c1ccc([N+](=O)[O-])o1	4.4	-0.3	23.7	44.6*
O=C(CSC1=NNC(c2ccccn2)S1)Nc1cccc(Cl)c1 (stereo not drawn)	13.3	i	-6.8	42.1*
COc1ccc(CCNC(=O)c2ccccc2)cc1	2.5	-0.6	·	-5.1
c1csc(-c2csc(-c3cccs3)n2)c1	-1.8	-1.5	8.0	-136.8
O=S(=O)(c1ccccc1)C1CC2CCC(C1)N2S(=O)(=O)C1CC1 (stereo not drawn)	·	·	·	91.0*
Cc1ccc(NC(=O)c2ccc(NCc3ccco3)c([N+](=O)[O-])c2)cc1Cl	334.1*	-0.4	-4.0	3.6
COc1ccc(C[C@H]2CN3C(=NC[C@@H]3Cc3ccc(O)cc3)N2CCNC(=O)c2ccc(C)c(Br)c2)cc1	-22.0	i	·	41.8*
Cc1ccn(-c2ccc(N3CCN(C(=O)c4ccccc4Br)CC3)nn2)n1	·	·	·	-15.0
SMILES	MazF activator	BH1578 lux ind	Mtb hypoxia inh	SSB-PriA inh
COc1ccccc1CNC(=O)C(=O)NCC1CCN(C2CCCC2)CC1	·	·	·	-2.0
O=C(Nc1nc(-c2ccccn2)cs1)c1cc(S(=O)(=O)N2CCOCC2)ccc1Cl	·	·	·	116.0*
Nc1nonc1-n1nnc(C(=O)N/N=C/c2ccc3c(c2)OCO3)c1CSc1ccccc1	72.1*	-0.3	·	·
CC(=O)N1C2CCC1CC(S(=O)(=O)c1ccccc1)C2 (stereo not drawn)	·	·	·	-7.0
c1ccc(-c2nc(-c3ccncc3)n[nH]2)nc1	-1.3	-0.4	-13.2	27.6
Fc1ccc(CSc2nnc(-c3ccccn3)o2)cc1	5.4	i	39.3*	-10.7
CCCCn1c(NS(=O)(=O)c2ccc(Cl)cc2)c(S(=O)(=O)c2ccccc2)c2nc3ccccc3nc21	·	·	·	51.0
COc1cc(C(=O)NC(C)C)c(Br)c(OC)c1OC	·	·	·	12.0
Cc1cccc(Nc2nc(-c3ccccn3)cs2)n1	-9.1	i	8.5	94.7*
COc1ccc(CN(C)C(=O)c2cccc(Oc3ccccc3)c2)c(OC)c1OC	54.9*	-0.3	-2.4	1.1
COCc1nnc(NC(=O)c2ccc(S(=O)(=O)N3CCOCC3)cc2)o1	2.1	-0.3	-8.8	-12.1
Clc1ccc2ccc3cccnc3c2n1	5.0	-0.8	·	-8.0
O=C(NN=Cc1cc(Cl)ccc1O)c1ccncc1	·	·	8.2	67.1*
Cc1ccc(NC(=O)CSc2n[nH]c(-c3ccccn3)n2)cc1	-0.5	-0.4	-14.7	96.8*
CN(C(=O)Cc1csc2nc(-c3ccc(Cl)cc3)cn12)c1ccccc1	·	·	·	1.0
COc1ccc(CN2CN=C(Nc3nc4ccccc4s3)NC2)cc1	62.1*	-0.2	-9.9	-7.6
Nc1cc(-c2ccccn2)[nH]n1	·	·	·	17.0
CN(CC(=O)Nc1ccccc1Cl)CC(=O)c1c(N)n(Cc2ccccc2)c(=O)n(C)c1=O	66.5*	i	10.8	-15.7
C=CCNc1nc(C(=O)OCC(=O)c2ccc(F)cc2)cs1	-0.4	-2.1	-7.7	45.5*
COc1ccc(C)cc1Nc1n[n+](-c2ccccc2)c(-c2c(Cl)cccc2Cl)s1	6.0	·	·	38.8*
COc1ccccc1N(CCC#N)C(=O)CSc1nc(-c2ccccc2)cn1N	-16.0	29.4*	-1.5	7.9
C=CC(C)N1C(=O)S/C(=C\c2ccc(N3CCOCC3)cc2C)C1=O (stereo not drawn)	43.2	i	3.6	-36.1
COc1ccc2ccccc2c1-c1sc(Nc2ccccc2)n[n+]1-c1ccc(F)cc1	5.9	2.7	·	38.9*
COCCN(Cc1ccsc1)C(=O)c1ccc(OC(F)(F)F)cc1	·	·	·	-20.0
O=C(COC(=O)c1ccc(O)cc1)Nc1nnc(-c2ccccc2)o1	·	·	·	59.2*
SMILES	MazF activator	BH1578 lux ind	Mtb hypoxia inh	SSB-PriA inh
CCCCCC1CC1C(=O)N/N=C/c1ccc(N(C)C)cc1 (stereo not drawn)	6.4	-0.6	·	·
O=C1CCCNCC1	·	·	·	-21.0
COc1ccc2nc(N(CCCn3ccnc3)C(=O)Cc3ccc(F)cc3)sc2c1	·	·	·	39.0*
CCOC(=O)Nc1cc2c(cc1C(C)=O)OCO2	9.3	-6.2	3.4	-15.8
O=C(O)c1ccc2c(c1)C(=O)N(c1cccc3ccccc13)C2=O	-2.8	83.3*	-4.0	-10.4
Cc1nn(-c2ccccc2)c(N2CCCC2)c1/C=N/Nc1ccc(S(N)(=O)=O)cc1[N+](=O)[O-]	5.7	6.9	·	·
COc1cc(C(=O)Oc2cc(N)n(S(=O)(=O)c3ccc(F)cc3)n2)cc(OC)c1OC	245.3*	-0.3	6.6	-9.5
CCN1C(C)=C(C)S/C1=C1\SC(=S)N(C2CCCCC2)C1=O	353.7*	-0.2	·	6.0
O=C(O)c1ccc2c3c(cccc13)C(=O)N(c1cccc3ccccc13)C2=O	-19.0	i	13.2	-8.5
COc1ccc(S(=O)(=O)NCc2ccco2)cc1C(=O)O	·	·	·	38.0*!
Oc1ccc(Cl)cc1/C=C/c1ccc2cccc(O)c2n1	60.2*	-1.0	-2.0	-3.2
Cc1ccc(-c2c3c([nH]c(=S)c2C#N)CCCC3)o1	88.3*	-1.9	0.9	-18.0
O=S(=O)(Nc1ccc(Cl)c(C(F)(F)F)c1)c1cccc2cccnc12	·	·	·	-9.0
O=C(Nc1nc2c(s1)CN(S(=O)(=O)C1CC1)CC2)c1cc(-c2ccccc2)on1	·	·	·	-1.0
Cc1cc(C)c(CSc2ncc(-c3ccc([N+](=O)[O-])cc3)[nH]2)c(C)c1	76.0*	i	·	9.7
Cc1cc(C(=O)NCC(=O)O)c(C)o1	-2.0	i	15.3	-11.4
CCc1ccc(CSc2nccn2-c2ccccc2)cc1	-7.5	-0.7	·	63.0*
